Where “and” joins values, the source holds several entries; their conditions need not be identical. Identical values can stand only once. Inconclusive results are not listed. A call without a number means that no potency is given here. Calls of active or inactive are those of the source. Unless noted, calls come from the whole dose curve; as a rule, active = well fitted curve in the direction sought with a large enough effect; inconclusive = small, poorly fitted or top-dose-only effect, or another doubt; inactive = no such curve, though single readings can be large; an effect the other way counts as inactive or inconclusive.
Assays:
[1] = Cell Viability - LYMP2-008 (AID 980); note: nearly all actives have a fitted effect of over 60% in size; note: potency is the fitted concentration of half-maximal effect
Summary of the method: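 Acute cytotoxicity is scored as concentration-dependent loss of cellular ATP in a human lymphoblastoid line after 24 hr treatment at 37 C. ATP is quantified by luciferase luminescence.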

[2] = Cell Viability - LYMP2-010 (AID 981);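 note: cells exposed to compound for 24 hours at 37 °C; nearly all actives have a fitted effect of over 55% in size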; note: potency is the fitted concentration of half-maximal effect
Summary of the method: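 Acute toxicity is scored as a concentration-dependent loss of cellular ATP in human lymphoblastoid cells after 24 hr compound exposure in complete medium. Tetraoctylammonium bromide is the positive control.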

[3] = Cell Viability - LYMP2-012 (AID 982);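 note: cellular ATP by luciferase luminescence where a drop means cytotoxicity; cells exposed to compound for one day before reading; nearly all actives have a fitted effect of over 55% in size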; note: potency is the fitted concentration of half-maximal effect
[4] = Cell Viability - LYMP2-014 (AID 983);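 note: cells exposed to compound for 24 h at 37 °C; nearly all actives have a fitted effect of over 50% in size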; note: potency is the fitted concentration of half-maximal effect
Summary of the method: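 Decrease in intracellular ATP after 24 hr treatment at 37 C, measured by luciferase luminescence, indicated cytotoxicity. Concentration-response data were fitted with the standard Hill equation to give AC50.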

[5] = Cell Viability - LYMP2-016 (AID 984);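 note: cells exposed to compound for 24 hours at 37 °C; nearly all actives have a fitted effect of over 55% in size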; note: potency is the fitted concentration of half-maximal effect
Summary of the method: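 Human lymphoblastoid cells (LYMP2-016), 2500/well in complete medium, preincubated 5 hr at 37 C, then compound-treated 24 hr at 37 C. Intracellular ATP read by CellTiter-Glo luminescence after 30 min at room temperature; AC50 from Hill-equation concentration-response fits.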

[6] = Cell Viability - LYMP2-018 (AID 985);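 note: compound exposure lasted 24 hr at 37 °C; nearly all actives have a fitted effect of over 50% in size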; note: potency is the fitted concentration of half-maximal effect
Summary of the method: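 Acute cytotoxicity is scored as a concentration-dependent drop in intracellular ATP after 24 hr exposure of the lymphoblastoid line in complete culture medium, measured by luciferase luminescence. Potency is expressed as AC50 from Hill modelling.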

[7] = Cell Viability - LYMP2-020 (AID 986);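 note: cells exposed to compound for 24 h at 37 °C; nearly all actives have a fitted effect of over 55% in size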; note: potency is the fitted concentration of half-maximal effect
Summary of the method: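 Acute cytotoxicity in a human lymphoblastoid line is scored as a concentration-dependent fall in cellular ATP after 24 hr at 37 C in complete medium. The positive control is tetraoctylammonium bromide, and potency is given as Hill-fit AC50.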

[8] = Cell Viability - LYMP2-022 (AID 987); note: nearly all actives have a fitted effect of over 55% in size; note: potency is the fitted concentration of half-maximal effect
Summary of the method: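 Acute toxicity in a human lymphoblastoid line is scored as decreased intracellular ATP after 24 hr compound treatment at 37 C. ATP is measured by CellTiter-Glo luminescence; curves are fitted with the Hill equation to give AC50.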

[9] = Cell Viability - LYMP2-024 (AID 988); note: nearly all actives have a fitted effect of over 60% in size; note: potency is the fitted concentration of half-maximal effect
Summary of the method: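 Acute toxicity is measured as concentration-dependent loss of intracellular ATP in a human lymphoblastoid line treated 24 hours at 37 C. Luciferase luminescence quantifies ATP; AC50 values come from standard Hill-equation modelling.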

[10] = Cell Viability - LYMP2-026 (AID 989);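 note: cells exposed to compound for 24 h at 37 °C; nearly all actives have a fitted effect of over 50% in size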; note: potency is the fitted concentration of half-maximal effect
Summary of the method: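 Concentration-dependent loss of intracellular ATP in human lymphoblastoid cells after 24 hr at 37 C, quantified by luciferase luminescence. AC50 derived from standard Hill equation.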

[11] = Cell Viability - LYMP1-002 - Assay at 24 hr (AID 993)
Summary of the method: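 qHTS, LYMP1-002 lymphoblastoid, 24 h cpd, 37 C, CellTiter-Glo ATP luminescence; AC50 via Hill eq.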

[12] = qHTS Assay for Lipid Storage Modulators (AID 1519; calls by dose curve); conditions: Drosophila S3 cells, BODIPY lipid droplet/cell ratio, laser cytometry, cells loaded with oleic acid
Summary of the method: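 Cells seeded at 5,000 per well were treated with compounds over a concentration series and loaded with oleic acid (400 uM, as added). Lipid droplet fluorescence (488 nm excitation, 500-530 nm channel) was read by laser-scanning cytometry and normalized to 20 uM Triacsin C.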

[13] = target: Alpha-galactosidase A (Homo sapiens) (UniProt P06280); assay: Counterscreen for Glucocerebrosidase Inhibitors: qHTS Assay for Human alpha-Galactosidase at pH 4.5 (AID 992)
Summary of the method: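 Human enzyme (2 nM) with 80 uM 4-methylumbelliferyl alpha-D-galactopyranoside in 50 mM citric acid, 0.005% Tween-20, pH 4.5, 20 min at room temperature. Compounds 0.7 nM–77 uM; fluorescence Ex 365/Em 440 after pH 10 stop; AC50 from Hill fits.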

[14] = target: alpha-glucosidase (Oryza sativa, rice) (UniProt Q653V4); assay: Counterscreen for Glucocerebrosidase Inhibitors: qHTS Assay for Rice alpha-Glucosidase at pH 5.0 (AID 997)
Summary of the method: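 Rice alpha-glucosidase (4 nM final) with 400 uM 4-methylumbelliferyl-alpha-D-glucopyranoside in citrate buffer pH 5.0, 20 min at room temperature, stopped at pH 10; fluorescence 365/440 nm, compounds 0.7 nM–77 uM, AC50 from Hill fits.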

[15] = measured here: cell count channel max response
[16] = measured here: lipid channel max response

Chain of Alpha-galactosidase A (Homo sapiens) (P06280 whole entry, looked up): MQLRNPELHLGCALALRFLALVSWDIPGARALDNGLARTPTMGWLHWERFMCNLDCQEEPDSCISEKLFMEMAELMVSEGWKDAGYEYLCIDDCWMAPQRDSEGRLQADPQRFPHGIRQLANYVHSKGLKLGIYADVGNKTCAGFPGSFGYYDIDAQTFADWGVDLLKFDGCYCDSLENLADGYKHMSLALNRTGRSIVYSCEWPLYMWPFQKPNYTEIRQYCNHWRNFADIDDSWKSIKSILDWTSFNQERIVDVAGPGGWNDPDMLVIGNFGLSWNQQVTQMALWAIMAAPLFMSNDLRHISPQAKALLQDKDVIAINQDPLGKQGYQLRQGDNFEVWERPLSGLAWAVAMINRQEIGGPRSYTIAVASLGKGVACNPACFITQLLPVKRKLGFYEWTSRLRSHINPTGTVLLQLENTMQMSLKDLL

IC(I)I
Potency [1]: inactive | Potency [2]: inactive | Potency [3]: inactive | Potency [4]: inactive | Potency [5]: inactive | Potency [6]: inactive | Potency [7]: inactive | Potency [8]: inactive | Potency [9]: inactive | Potency [10]: inactive | outcome [11]: inactive

O=CCCCC=O
Potency [1]: 25.1 µM (active) | Potency [2]: 20 µM (active) | Potency [3]: 15.8 µM (active) | Potency [4]: 25.1 µM (active) | Potency [5]: 25.1 µM (active) | Potency [6]: 20 µM (active) | Potency [7]: 15.8 µM (active) | Potency [8]: 10 µM (active) | Potency [9]: 12.6 µM (active) | Potency [10]: 25.1 µM (active) | outcome [11]: inactive

CC1=C(/C=C/C(C)=C/C=C/C(C)=C/CO)C(C)(C)CCC1
Potency [2]: 50.1 µM (active) | Potency [3]: 50.1 µM (active) | Potency [6]: 50.1 µM (active) | Potency [7]: 50.1 µM (active) | Potency [8]: 39.8 µM (active) | Potency [9]: 50.1 µM (active) | outcome [11]: inactive

CCOc1ccc2c(c1)C(C)=CC(C)(C)N2
Potency [1]: inactive | Potency [4]: inactive | Potency [5]: inactive | Potency [6]: inactive | Potency [10]: inactive | outcome [11]: inactive | activity change, negative = inhibition ([12]; at 25.7 µM (top of the series)): -15.7% (inactive) | max response [12, 15]: -17.3% | max response [12, 16]: -29.2%

Nc1ccn([C@H]2CS[C@@H](CO)O2)c(=O)n1
Potency [1]: inactive | Potency [2]: inactive | Potency [3]: inactive | Potency [4]: inactive | Potency [5]: inactive | Potency [6]: inactive | Potency [7]: inactive | Potency [8]: inactive | Potency [9]: inactive | Potency [10]: inactive | outcome [11]: inactive

O=C(O)CCC(=O)C(=O)O
Potency [1]: inactive | Potency [2]: inactive | Potency [3]: inactive | Potency [4]: inactive | Potency [5]: inactive | Potency [6]: inactive | Potency [7]: inactive | Potency [8]: inactive | Potency [9]: inactive | Potency [10]: inactive | outcome [11]: inactive

Nc1c(Br)cc(Br)cc1CNC1CCC(O)CC1 (stereo not drawn)
activity change, negative = inhibition ([12]; at 25.7 µM (top of the series)): -1.33% (inactive) | activity change, negative = inhibition ([12]; at 57.5 µM (top of the series)): 7.29% (inactive) | max response [12, 15]: -4.61% and 6.29% | max response [12, 16]: -3.94% and 15.7%

CC(C)=O
Potency [1]: inactive | Potency [2]: inactive | Potency [3]: inactive | Potency [4]: inactive | Potency [5]: inactive | Potency [6]: inactive | Potency [7]: inactive | Potency [8]: inactive | Potency [9]: inactive | Potency [10]: inactive | outcome [11]: inactive

CN=C(NC#N)Nc1ccc(C2=NNC(=O)C[C@@H]2C)cc1
outcome [13]: inactive | outcome [14]: inactive | activity change, negative = inhibition ([12]; at 57.5 µM (top of the series)): -3.97% (inactive) | max response [12, 15]: -17.4% | max response [12, 16]: -20.4%

CCCCCCCC(=O)O
Potency [1]: inactive | Potency [2]: inactive | Potency [3]: inactive | Potency [4]: inactive | Potency [5]: inactive | Potency [6]: inactive | Potency [7]: inactive | Potency [8]: inactive | Potency [9]: inactive | Potency [10]: inactive | outcome [11]: inactive

COc1ccc(CCNC[C@H](O)c2ccc(O)cc2)cc1OC
outcome [13]: inactive | outcome [14]: inactive

CC1=C2[C@@H]([C@H](C)CC[C@H]2/C=C(\C)C(=O)O)[C@H](O)C1
Potency [1]: inactive | Potency [2]: inactive | Potency [3]: inactive | Potency [4]: inactive | Potency [5]: inactive | Potency [6]: inactive | Potency [7]: inactive | Potency [8]: inactive | Potency [9]: inactive | Potency [10]: inactive | outcome [11]: inactive

Cc1c(C)c2c(c(C)c1O)CC[C@@](C)(CCC[C@@H](C)CCC[C@@H](C)CCCC(C)C)O2
activity change, negative = inhibition ([12]; at 25.7 µM (top of the series)): -2.72% (inactive) | max response [12, 15]: 2.07% | max response [12, 16]: -0.999%

CCCCC/C=C\C/C=C\CCCCCCCC(=O)O
Potency [1]: inactive | Potency [3]: inactive | Potency [4]: inactive | Potency [5]: inactive | Potency [6]: inactive | Potency [7]: inactive | Potency [8]: inactive | Potency [9]: inactive | Potency [10]: inactive | outcome [11]: inactive

O=S(=O)(O)O
Potency [1]: inactive | Potency [2]: inactive | Potency [3]: inactive | Potency [4]: inactive | Potency [5]: inactive | Potency [6]: inactive | Potency [7]: inactive | Potency [8]: inactive | Potency [9]: inactive | Potency [10]: inactive | outcome [11]: inactive
